Assay results: ChEMBL document CHEMBL1961873, “Compounds: GSK PKIS; Assays: Nanosyn kinase panel” (2012)

What was measured:
[1] = biological target: High affinity nerve growth factor receptor (Homo sapiens) (UniProt P04629); details: at 1 µM;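 also: each value is the mean percent inhibition of TRKA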
[2] = biological target: BDNF/NT-3 growth factors receptor (Homo sapiens) (UniProt Q16620); details: at 0.1 µM
[3] = biological target: BDNF/NT-3 growth factors receptor (Homo sapiens) (UniProt Q16620); details: at 1 µM
[4] = biological target: NT-3 growth factor receptor (Homo sapiens) (UniProt Q16288); details: at 0.1 µM
Sequence of NT-3 growth factor receptor (Homo sapiens) (Q16288 32-839 limits assumed): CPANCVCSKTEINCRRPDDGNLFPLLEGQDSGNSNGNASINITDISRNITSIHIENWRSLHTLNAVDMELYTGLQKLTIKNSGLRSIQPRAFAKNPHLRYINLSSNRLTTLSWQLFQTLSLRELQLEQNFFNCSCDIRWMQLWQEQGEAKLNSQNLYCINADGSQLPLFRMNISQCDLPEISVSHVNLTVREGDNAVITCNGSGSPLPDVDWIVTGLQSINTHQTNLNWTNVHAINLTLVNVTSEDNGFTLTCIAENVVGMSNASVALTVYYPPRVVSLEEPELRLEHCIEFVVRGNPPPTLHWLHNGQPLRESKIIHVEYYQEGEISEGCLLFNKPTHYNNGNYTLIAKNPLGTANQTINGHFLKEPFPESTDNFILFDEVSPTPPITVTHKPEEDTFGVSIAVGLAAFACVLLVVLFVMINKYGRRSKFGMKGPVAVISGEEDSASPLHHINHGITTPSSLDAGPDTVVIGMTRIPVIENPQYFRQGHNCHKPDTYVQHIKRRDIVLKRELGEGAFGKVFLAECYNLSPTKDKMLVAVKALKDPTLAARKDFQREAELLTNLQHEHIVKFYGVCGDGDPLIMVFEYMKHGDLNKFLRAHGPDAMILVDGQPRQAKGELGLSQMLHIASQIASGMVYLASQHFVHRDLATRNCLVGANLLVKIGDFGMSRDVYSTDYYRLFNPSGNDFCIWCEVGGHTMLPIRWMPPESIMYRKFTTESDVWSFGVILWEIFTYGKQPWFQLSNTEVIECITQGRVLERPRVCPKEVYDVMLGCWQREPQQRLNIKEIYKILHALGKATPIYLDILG

[5] = biological target: NT-3 growth factor receptor (Homo sapiens) (UniProt Q16288); details: at 1 µM
[6] = biological target: T1, Tyrosine-protein kinase TXK (Homo sapiens) (UniProt P42681); details: at 0.1 µM
T1 sequence (whole entry): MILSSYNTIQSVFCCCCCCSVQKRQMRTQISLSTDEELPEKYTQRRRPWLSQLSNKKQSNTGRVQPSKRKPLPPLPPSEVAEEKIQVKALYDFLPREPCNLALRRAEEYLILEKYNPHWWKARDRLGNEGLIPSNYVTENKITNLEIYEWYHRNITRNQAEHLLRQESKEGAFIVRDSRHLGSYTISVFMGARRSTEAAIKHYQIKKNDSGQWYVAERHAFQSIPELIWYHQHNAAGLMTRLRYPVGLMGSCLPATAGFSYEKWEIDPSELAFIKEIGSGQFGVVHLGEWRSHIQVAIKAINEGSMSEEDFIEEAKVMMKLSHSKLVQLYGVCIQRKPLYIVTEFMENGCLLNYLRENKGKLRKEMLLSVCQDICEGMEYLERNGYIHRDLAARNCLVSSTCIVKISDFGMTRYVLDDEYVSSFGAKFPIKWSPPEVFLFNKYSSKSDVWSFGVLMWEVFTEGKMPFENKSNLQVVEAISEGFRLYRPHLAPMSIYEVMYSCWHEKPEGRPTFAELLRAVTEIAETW

[7] = biological target: T1, Tyrosine-protein kinase TXK (Homo sapiens); details: at 1 µM
[8] = biological target: Non-receptor tyrosine-protein kinase TYK2 (Homo sapiens) (UniProt P29597); details: at 0.1 µM;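 also: each value is a mean of the inhibition readings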
Sequence of Non-receptor tyrosine-protein kinase TYK2 (Homo sapiens) (P29597 whole entry): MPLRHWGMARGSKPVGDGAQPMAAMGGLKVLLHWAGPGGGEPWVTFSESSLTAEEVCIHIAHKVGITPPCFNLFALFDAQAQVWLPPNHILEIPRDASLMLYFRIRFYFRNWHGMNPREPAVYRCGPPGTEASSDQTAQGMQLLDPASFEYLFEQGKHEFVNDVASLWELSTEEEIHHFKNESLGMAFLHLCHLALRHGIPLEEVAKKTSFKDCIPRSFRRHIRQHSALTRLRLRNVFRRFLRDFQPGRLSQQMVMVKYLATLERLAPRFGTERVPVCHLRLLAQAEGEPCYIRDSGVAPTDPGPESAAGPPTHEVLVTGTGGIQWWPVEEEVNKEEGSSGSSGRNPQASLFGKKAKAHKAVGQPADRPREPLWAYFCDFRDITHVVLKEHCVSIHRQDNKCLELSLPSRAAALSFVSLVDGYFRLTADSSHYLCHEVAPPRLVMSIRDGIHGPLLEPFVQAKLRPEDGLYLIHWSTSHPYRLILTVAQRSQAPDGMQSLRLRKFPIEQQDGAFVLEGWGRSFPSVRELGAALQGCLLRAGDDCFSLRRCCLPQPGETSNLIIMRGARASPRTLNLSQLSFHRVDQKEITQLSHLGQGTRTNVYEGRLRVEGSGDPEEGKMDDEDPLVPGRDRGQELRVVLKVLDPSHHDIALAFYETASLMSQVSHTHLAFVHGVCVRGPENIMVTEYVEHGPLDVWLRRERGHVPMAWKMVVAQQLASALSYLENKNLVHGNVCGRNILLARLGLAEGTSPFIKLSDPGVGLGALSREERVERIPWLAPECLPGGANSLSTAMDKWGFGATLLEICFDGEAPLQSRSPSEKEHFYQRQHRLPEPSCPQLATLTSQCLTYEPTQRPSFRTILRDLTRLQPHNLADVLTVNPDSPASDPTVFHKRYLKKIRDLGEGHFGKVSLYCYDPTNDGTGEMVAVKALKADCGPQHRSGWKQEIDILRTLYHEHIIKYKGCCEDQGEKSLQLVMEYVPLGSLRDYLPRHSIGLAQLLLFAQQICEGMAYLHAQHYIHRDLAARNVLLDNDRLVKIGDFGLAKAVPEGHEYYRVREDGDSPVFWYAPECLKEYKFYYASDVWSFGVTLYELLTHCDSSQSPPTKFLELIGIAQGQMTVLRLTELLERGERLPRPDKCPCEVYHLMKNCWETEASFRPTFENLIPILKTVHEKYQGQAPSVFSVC

[9] = biological target: T2, Dual specificity protein kinase TTK (Homo sapiens) (UniProt P33981); details: at 1 µM;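 also: reported figures are mean TTK inhibition at 1 µM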
T2 sequence (whole entry): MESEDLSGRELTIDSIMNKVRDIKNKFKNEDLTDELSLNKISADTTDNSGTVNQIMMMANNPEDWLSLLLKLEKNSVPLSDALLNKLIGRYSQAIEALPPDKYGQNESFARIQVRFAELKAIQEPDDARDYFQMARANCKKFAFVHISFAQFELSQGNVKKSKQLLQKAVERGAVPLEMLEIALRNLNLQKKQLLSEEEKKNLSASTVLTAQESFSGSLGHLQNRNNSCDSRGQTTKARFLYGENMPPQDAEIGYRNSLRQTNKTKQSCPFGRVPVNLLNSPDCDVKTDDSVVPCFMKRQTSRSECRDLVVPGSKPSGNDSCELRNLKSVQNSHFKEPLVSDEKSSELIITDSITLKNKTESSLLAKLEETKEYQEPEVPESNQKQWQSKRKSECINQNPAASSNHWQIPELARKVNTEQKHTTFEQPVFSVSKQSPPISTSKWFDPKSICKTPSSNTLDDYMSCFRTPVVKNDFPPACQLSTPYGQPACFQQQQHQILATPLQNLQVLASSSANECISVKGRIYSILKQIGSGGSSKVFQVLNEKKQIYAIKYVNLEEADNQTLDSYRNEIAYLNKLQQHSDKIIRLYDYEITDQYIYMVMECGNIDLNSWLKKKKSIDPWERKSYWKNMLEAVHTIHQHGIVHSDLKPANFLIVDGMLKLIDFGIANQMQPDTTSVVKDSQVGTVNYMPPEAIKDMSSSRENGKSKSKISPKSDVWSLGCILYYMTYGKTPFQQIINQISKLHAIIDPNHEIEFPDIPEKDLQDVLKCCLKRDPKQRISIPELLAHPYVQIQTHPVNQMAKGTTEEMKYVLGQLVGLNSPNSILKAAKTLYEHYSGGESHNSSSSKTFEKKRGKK

[10] = biological target: T3, Aurora kinase A (Homo sapiens) (UniProt O14965); details: at 0.1 µM
T3 sequence (whole entry): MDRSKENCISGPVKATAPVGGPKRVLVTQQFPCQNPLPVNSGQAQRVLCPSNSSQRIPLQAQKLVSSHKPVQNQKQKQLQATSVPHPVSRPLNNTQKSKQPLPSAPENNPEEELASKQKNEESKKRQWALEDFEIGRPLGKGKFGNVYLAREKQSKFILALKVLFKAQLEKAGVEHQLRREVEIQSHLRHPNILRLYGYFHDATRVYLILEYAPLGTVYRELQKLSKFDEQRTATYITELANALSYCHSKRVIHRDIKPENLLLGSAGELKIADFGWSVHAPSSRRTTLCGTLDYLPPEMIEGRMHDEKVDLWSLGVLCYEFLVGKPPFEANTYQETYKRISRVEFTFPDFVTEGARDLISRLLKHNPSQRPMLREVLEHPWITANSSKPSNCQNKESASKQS

[11] = biological target: T3, Aurora kinase A (Homo sapiens); details: at 1 µM
[12] = biological target: Aurora kinase B (Homo sapiens) (UniProt Q96GD4); details: at 0.1 µM
[13] = biological target: Aurora kinase B (Homo sapiens) (UniProt Q96GD4); details: at 1 µM
[14] = biological target: T4, Aurora kinase C (Homo sapiens) (UniProt Q9UQB9); details: at 0.1 µM
T4 sequence (whole entry): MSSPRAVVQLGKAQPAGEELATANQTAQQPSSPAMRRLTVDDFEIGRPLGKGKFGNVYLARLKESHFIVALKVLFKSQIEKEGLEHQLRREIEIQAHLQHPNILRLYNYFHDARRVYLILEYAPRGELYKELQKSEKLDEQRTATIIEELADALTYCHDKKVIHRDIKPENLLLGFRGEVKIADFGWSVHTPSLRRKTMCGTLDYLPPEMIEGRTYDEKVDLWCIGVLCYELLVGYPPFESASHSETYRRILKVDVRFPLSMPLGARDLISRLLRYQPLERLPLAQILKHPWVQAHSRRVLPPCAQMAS

[15] = biological target: T4, Aurora kinase C (Homo sapiens); details: at 1 µM
[16] = biological target: Serine/threonine-protein kinase 10 (Homo sapiens) (UniProt O94804); details: at 0.1 µM
Sequence of Serine/threonine-protein kinase 10 (Homo sapiens) (O94804 whole entry, looked up): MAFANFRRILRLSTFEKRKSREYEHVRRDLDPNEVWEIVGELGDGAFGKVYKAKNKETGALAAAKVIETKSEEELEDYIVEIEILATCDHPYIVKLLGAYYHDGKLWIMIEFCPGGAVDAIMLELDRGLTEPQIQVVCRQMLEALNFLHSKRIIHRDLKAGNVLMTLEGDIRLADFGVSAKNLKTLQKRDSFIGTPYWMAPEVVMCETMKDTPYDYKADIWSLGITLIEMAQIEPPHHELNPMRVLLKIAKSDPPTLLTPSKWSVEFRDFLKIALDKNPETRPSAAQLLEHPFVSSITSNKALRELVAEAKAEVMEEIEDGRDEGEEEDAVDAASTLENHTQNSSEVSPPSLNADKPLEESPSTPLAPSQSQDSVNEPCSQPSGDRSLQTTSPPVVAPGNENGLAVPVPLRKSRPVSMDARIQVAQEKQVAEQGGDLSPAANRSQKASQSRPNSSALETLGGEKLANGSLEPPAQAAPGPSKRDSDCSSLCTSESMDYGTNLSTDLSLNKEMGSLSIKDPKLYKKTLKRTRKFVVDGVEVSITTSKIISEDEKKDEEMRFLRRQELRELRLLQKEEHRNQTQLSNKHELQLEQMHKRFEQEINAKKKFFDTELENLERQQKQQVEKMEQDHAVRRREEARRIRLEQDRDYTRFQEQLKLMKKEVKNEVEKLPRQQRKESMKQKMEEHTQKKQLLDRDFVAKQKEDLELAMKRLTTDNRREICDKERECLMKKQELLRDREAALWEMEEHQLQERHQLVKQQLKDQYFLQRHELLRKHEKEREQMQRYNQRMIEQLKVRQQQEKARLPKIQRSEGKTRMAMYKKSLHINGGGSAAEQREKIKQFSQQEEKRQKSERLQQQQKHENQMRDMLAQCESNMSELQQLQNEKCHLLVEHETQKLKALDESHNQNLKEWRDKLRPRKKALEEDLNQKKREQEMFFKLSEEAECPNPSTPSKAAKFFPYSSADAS

[17] = biological target: Serine/threonine-protein kinase 10 (Homo sapiens) (UniProt O94804); details: at 1 µM
[18] = biological target: T5, Mitogen-activated protein kinase kinase kinase kinase 2 (Homo sapiens) (UniProt Q12851); details: at 0.1 µM
T5 sequence (whole entry): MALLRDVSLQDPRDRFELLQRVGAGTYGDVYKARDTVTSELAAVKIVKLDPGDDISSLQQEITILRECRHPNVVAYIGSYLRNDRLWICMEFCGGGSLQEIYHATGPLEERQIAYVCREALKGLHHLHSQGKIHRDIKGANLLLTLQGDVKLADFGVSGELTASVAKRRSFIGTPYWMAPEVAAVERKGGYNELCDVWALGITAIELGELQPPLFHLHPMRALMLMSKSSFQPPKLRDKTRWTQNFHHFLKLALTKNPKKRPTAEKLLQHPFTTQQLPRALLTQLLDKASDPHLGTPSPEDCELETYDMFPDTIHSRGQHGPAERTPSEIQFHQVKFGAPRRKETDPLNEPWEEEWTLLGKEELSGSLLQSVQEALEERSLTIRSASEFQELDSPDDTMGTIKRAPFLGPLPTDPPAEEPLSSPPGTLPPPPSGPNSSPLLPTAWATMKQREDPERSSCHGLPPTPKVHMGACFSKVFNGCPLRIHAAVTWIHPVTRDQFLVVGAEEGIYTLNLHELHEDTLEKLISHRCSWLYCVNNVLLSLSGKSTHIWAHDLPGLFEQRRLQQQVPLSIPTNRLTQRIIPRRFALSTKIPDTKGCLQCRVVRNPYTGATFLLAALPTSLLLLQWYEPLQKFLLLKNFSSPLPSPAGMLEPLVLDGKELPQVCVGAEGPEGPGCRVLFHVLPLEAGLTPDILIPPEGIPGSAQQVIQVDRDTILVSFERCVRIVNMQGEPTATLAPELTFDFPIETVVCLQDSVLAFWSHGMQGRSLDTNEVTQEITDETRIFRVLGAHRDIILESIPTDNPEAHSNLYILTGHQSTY

[19] = biological target: T5, Mitogen-activated protein kinase kinase kinase kinase 2 (Homo sapiens); details: at 1 µM
[20] = biological target: Mitogen-activated protein kinase kinase kinase kinase 4 (Homo sapiens) (UniProt O95819); details: at 0.1 µM
Sequence of Mitogen-activated protein kinase kinase kinase kinase 4 (Homo sapiens) (O95819 2-1239 limits assumed): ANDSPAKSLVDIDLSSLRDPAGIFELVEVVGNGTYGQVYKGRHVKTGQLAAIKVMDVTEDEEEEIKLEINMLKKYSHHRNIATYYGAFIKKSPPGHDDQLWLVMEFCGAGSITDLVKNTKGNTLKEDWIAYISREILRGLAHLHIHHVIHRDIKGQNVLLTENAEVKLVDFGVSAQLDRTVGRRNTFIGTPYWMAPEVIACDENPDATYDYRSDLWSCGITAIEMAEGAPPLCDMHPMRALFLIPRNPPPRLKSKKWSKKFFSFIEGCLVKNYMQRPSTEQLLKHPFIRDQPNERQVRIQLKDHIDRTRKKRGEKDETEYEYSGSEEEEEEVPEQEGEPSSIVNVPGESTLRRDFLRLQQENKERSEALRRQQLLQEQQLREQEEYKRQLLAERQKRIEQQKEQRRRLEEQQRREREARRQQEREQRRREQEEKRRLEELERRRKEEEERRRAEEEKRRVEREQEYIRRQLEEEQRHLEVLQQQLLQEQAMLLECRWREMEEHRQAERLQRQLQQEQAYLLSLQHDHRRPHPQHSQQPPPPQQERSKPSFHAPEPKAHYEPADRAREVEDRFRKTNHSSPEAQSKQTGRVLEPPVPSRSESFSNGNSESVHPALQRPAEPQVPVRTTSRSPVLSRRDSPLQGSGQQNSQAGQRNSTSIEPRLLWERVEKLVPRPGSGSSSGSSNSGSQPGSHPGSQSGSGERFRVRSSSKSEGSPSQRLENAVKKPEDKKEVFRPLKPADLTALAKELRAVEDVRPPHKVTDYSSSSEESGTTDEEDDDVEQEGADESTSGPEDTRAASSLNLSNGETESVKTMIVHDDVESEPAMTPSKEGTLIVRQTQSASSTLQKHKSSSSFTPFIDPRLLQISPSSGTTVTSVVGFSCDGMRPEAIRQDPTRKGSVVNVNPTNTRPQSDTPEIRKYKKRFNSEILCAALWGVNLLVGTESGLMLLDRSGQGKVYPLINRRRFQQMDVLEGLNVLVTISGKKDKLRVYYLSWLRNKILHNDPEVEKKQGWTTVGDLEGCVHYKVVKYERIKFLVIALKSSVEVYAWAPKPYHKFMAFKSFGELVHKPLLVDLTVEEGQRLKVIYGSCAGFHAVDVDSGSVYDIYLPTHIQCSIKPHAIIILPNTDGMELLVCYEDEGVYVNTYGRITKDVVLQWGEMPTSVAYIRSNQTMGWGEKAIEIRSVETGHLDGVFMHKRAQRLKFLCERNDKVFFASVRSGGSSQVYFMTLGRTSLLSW

Sequence of BDNF/NT-3 growth factors receptor (Homo sapiens) (Q16620 32-822 limits assumed): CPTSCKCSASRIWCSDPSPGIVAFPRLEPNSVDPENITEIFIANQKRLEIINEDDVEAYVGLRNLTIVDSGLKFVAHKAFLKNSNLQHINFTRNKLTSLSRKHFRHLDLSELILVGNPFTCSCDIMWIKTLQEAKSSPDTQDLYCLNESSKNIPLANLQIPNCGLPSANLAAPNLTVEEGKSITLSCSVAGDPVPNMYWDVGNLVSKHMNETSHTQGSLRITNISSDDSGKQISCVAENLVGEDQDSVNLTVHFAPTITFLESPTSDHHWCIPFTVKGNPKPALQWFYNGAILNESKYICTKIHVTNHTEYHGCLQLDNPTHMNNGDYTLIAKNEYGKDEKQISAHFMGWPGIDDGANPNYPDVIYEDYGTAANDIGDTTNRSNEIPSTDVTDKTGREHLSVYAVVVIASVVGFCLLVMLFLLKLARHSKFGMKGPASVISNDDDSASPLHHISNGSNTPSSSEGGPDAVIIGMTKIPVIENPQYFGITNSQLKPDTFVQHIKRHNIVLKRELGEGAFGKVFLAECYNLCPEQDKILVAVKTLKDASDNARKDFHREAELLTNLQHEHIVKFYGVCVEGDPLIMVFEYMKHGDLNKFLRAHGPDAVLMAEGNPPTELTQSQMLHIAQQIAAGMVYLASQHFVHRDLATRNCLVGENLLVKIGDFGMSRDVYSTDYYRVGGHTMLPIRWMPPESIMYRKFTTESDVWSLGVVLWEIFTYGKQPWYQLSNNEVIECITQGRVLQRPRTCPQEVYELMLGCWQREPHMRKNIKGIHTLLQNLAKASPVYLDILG

Compound | inhibition [1] | inhibition [2] | inhibition [3] | inhibition [4] | inhibition [5] | inhibition [6] | inhibition [7] | inhibition [8] | inhibition [9] | inhibition [10] | inhibition [11] | inhibition [12] | inhibition [13] | inhibition [14] | inhibition [15] | inhibition [16] | inhibition [17] | inhibition [18] | inhibition [19] | inhibition [20]
c1ccc(-c2nc3n(c2-c2ccc4c(c2)OCO4)CCC3)nc1 | 2.69% | -0.27% | 2.27% | -0.01% | 3.2% | 1.77% | 1.77% | -1.06% | 0.07% | 0.45% | 2.32% | 1.52% | 2.28% | 0.37% | -3.23% | -0.05% | 3.42% | 2.19% | 2.78% | 2.84%
Cc1cccc(Nc2ncc(-c3ccccc3)o2)c1 | 6.23% | 3.27% | 11.7% | 1.16% | 12.2% | 7.08% | 5.35% | 1.38% | 6.17% | 2.74% | 7.93% | 3.4% | 7.88% | 0.68% | 11.2% | 3.16% | 7.96% | 1.52% | 4.15% | 2.79%
N#Cc1c(NC(=O)c2ccc(F)cc2)sc2c1CCCC2 | -0.28% | 0.21% | 0.82% | 0.15% | 1.15% | 1.7% | 2.45% | -3.45% | 2.26% | 1.91% | 0.18% | 2.3% | 1.27% | 0.83% | -4.93% | 3.11% | 6.81% | 0.12% | 1.05% | 1.93%
COc1ccc(-c2cc3c(N)ncnc3o2)cc1 | 2.94% | -0.36% | 1.81% | 0.53% | 0.25% | 0.91% | 2.2% | -0.95% | 0.09% | 0.51% | 1.33% | -0.85% | 11.7% | 1.13% | 16.7% | -1.35% | 0.33% | 2.31% | 4.72% | 2%
COC(=O)Nc1nc2ccc(Oc3ccc(NC(=O)Nc4cccc(Cl)c4)cc3)cc2[nH]1 | 41.6% | 8.53% | 22% | 11.7% | 26.1% | 0.76% | 2.29% | 2% | 3.42% | 2.85% | 0.65% | 16% | 22.7% | 16.6% | 35.3% | 14.1% | 27.1% | 0.77% | 7.45% | 0.19%
COc1ccc2c(-c3ccnc(Nc4cccc(OC(F)(F)F)c4)n3)cnn2n1 | 11.1% | 2.97% | 7.33% | 2.73% | 12.3% | 2.09% | 5.53% | -3.37% | 17.1% | 0.72% | 33.9% | 5.14% | 28.8% | 2.02% | 56.9% | 4.75% | 10.6% | 0.05% | 5.46% | 4.63%
Nc1nc(-c2cccc(Cl)c2)c(-c2ccc3ncccc3n2)s1 | -0.34% | 2.86% | 7.16% | 2.95% | 5.02% | 4.04% | 4.05% | -3.11% | -0.66% | 2.19% | 4.83% | 3.18% | 5.58% | 1.1% | -2.15% | 8.2% | 14.4% | 1.48% | 3.7% | 12.6%
O=C(Nc1n[nH]c2cc(-c3ccc(F)cc3)ccc12)C1CC1 | 4.23% | 2.53% | 5.87% | 2.91% | 7.26% | 2.11% | 3.11% | -5.76% | 3.14% | 2.98% | 12.8% | 2.7% | 6.25% | 0.6% | 6.95% | 3.84% | 8.91% | 1.48% | 5.08% | 20.1%
COc1cc(N2CCN(C(C)C)CC2)ccc1Nc1nc(Nc2ccc(F)cc2C(N)=O)c2cc[nH]c2n1 | 4.26% | -0.6% | 3.09% | -0.87% | -0.43% | 8.7% | 5.7% | -1.63% | 85.6% | 2.91% | 4.58% | 2.99% | 2.23% | 0.8% | 2.67% | 3.31% | 11.8% | 4.5% | 31.1% | 18.1%
COc1cccc(-c2c[nH]c3c(N/N=C/c4ccncc4)ncnc23)c1 | 7.45% | 2.41% | 19.4% | 4.04% | 23.3% | 4.87% | 16.8% | 1.21% | 10.6% | 4.07% | 37.7% | 9.33% | 55.4% | 13.2% | 90.2% | 8.9% | 35.4% | 3.34% | 11.9% | 26%
CS(=O)(=O)CCNCc1coc(-c2ccc3ncnc(Nc4ccc(OCc5ccccc5)cc4)c3c2)c1 | 4.8% | 2% | 4.13% | 2.96% | 4.88% | 4.16% | 3.86% | 1.95% | 2.54% | 2.4% | 4.78% | 1.47% | 9.78% | 1.46% | 8.58% | 8.03% | 6.21% | 0.9% | 3.83% | 3.41%
